Source: PubChem (National Center for Advancing Translational Sciences (NCATS))
HP1b chromo inh – HP1-beta chromodomain-methylated histone interaction inhibition | Potency, µM (titrated, usually from 114 µM), without a hit: at the highest dose activity change, negative = inhibition, actives largely listed as inhibitors | P83916 | AlphaScreen HP1-beta / biotin-H3K9me3 peptide binding | hit rate 0.56% among 390,000; also: potency is read from the fitted curve at half-maximal effect; nearly all actives have a fitted effect of over 70% in size
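Compound inhibition of the preformed complex between 50 nM HP1-beta and 50 nM biotinylated H3K9me3 peptide was read by AlphaScreen. Buffer was PBS pH 7.4 with 0.01% Tween-20. Incubations ran 30 min at room temperature, with 10 ug/mL donor/acceptor beads.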
KAT2A inh – GCN5L2 (KAT2A) acetyltransferase inhibition; Q92830; GCN5L2 HAT assay, ThioGlo1 CoA-SH fluorescence; Potency, µM (series often up to 58.9 µM), for inactives: top-dose activity change, negative = inhibition, actives largely listed as inhibitors; hit rate 0.21% among 390,000; AID 504327; also: potency is read from the fitted curve at half-maximal effect; % is scaled to controls: 0 for no effect and ±100 for the full control effect
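GCN5L2 (20nM final) in 50mM HEPES, 0.1mM EDTA pH 7.5, 0.01% Tween-20 was preincubated 15 min at room temperature with compound, then given ThioGlo1 (50uM), H3(1-25) peptide (75uM) and acetyl-CoA (70uM); CoA-thiol fluorescence (Ex340/Em540) was read at 0 and 20 min.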
PI5P4K alpha inh – inhibitors of human PI5P4K alpha; P48426; hit rate 1.2% among 330,000; PI5P4Kalpha enzyme, ADP-Glo luminescence, 60 min; hits give low values; max response, %; active = max response of -50% or lower; inconclusive = between -30% and -50%; inactive = -30% or higher; also: value at the top dose of about 77 µM; % is scaled to controls: 0 for no effect and ±100 for the full control effect
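Single end-point luminescence (ADP-Glo) quantified ADP from PI5P4Kalpha turnover; ATP 5 microM final, 1 h at RT, 0.1% CHAPS and 0.28 mM EGTA in HEPES pH 7.4.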
BAZ2B inh – inhibitors of human BAZ2B bromodomain. Potency, µM (doses to about 114 µM), without a hit: at the highest dose activity change, negative = inhibition, hits mostly inhibitors. AlphaScreen BAZ2B-H3K14Ac peptide displacement. Q9UIF8. hit rate 4.4% among 360,000. AID 504333; also: potency is read from the fitted curve at half-maximal effect; % is scaled to controls: 0 for no effect and ±100 for the full control effect; nearly all actives have a fitted effect of over 60% in size
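Multi-concentration screen (max 110 uM) measuring displacement of acetylated histone H3 peptide from BAZ2B by AlphaScreen, using 50 nM protein, 50 nM peptide and 10 ug/mL streptavidin donor plus Ni-chelate acceptor beads.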
JMJD2A Tudor inh – JMJD2A Tudor domain (human) inhibition; O75164; AlphaScreen JMJD2A-Tudor / H3K4me3 peptide binding; Potency, µM (series often up to 114 µM), for the others: at the top dose activity change, negative = inhibition, hits mostly inhibitors; hit rate 4.4% among 390,000; also: potency is read from the fitted curve at half-maximal effect; % is scaled to controls: 0 for no effect and ±100 for the full control effect; nearly all actives have a fitted effect of over 50% in size
Target sequence (O75164 whole entry, looked up, the tested form may be a part): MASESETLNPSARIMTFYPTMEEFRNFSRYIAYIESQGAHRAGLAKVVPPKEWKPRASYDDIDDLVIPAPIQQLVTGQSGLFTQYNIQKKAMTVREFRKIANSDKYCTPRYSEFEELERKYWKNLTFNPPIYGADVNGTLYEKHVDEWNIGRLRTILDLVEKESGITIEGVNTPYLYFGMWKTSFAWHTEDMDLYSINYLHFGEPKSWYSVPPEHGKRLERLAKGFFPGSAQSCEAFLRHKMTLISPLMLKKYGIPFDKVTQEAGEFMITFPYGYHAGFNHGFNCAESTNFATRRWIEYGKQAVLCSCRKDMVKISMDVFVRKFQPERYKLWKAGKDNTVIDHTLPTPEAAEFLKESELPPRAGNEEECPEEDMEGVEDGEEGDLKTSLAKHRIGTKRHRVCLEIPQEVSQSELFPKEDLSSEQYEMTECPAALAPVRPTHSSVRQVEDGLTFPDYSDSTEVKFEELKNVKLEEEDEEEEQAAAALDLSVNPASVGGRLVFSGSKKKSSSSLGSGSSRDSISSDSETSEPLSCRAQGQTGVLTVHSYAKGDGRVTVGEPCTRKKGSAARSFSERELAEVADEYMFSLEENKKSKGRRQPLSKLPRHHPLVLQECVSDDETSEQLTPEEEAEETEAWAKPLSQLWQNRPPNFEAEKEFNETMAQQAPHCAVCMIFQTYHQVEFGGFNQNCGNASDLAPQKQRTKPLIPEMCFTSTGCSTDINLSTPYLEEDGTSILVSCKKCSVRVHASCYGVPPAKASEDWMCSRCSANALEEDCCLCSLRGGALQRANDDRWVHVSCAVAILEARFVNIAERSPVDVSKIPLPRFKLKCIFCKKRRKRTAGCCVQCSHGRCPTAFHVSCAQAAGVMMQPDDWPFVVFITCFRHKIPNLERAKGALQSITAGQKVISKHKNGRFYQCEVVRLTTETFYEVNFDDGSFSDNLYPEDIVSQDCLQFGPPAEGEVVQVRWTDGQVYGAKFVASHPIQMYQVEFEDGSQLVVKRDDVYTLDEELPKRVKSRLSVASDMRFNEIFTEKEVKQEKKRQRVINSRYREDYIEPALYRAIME
PLK1 PBD inh – blocks phosphopeptide binding to human PLK1 polo-box domain. Plk1 PBD binding of FITC phosphopeptide, fluorescence polarization. Potency, µM, for inactives: max response, negative = inhibition, usual class: inhibitors. hit rate 2.8% among 360,000; also: potency is read from the fitted curve at half-maximal effect; series mostly up to about 57 µM; % is scaled to controls: 0 for no effect and ±100 for the full control effect; nearly all actives have a fitted effect of over 65% in size
The depositor's hits bear a star; ? = inconclusive; . = no result given; [ ] = dose if it differs, or a comment. Sampled rows, rich in hits. Any-hit rate of the full collection: about 7%. Unless noted, calls follow the shape of the dose curve; as a rule, active = well fitted curve in the direction sought with a large enough effect; inconclusive = small, poorly fitted or top-dose-only effect, or another doubt; inactive = no such curve, though single readings can be large; an effect the other way counts as inactive or inconclusive.

SMILES | HP1b chromo inh | KAT2A inh | PI5P4K alpha inh | BAZ2B inh | JMJD2A Tudor inh | PLK1 PBD inh
COc1ccc(N2CCN(C(=O)c3cccc(NC(=O)c4nsc5ccccc45)c3)CC2)cc1 | ? | -9.4% | . | 7.94µM* | ? | .
O=C(NNC(=O)c1cccc(Br)c1)Nc1ccc(Cl)cc1 | ? | 0.6% | -26.4 | -9.7% | 12.6µM* | 21.2µM*
CCc1ccc(C(=O)CSc2nc(-c3ccccc3)nc3c2CCCC3)cc1 | 91.4% | -7.0% | . | 6.9% | 20.4% | .
COc1ccc(Nc2nc(-c3sc(N)nc3C)cs2)cc1 | ? | -8.3% | -21.2 | 14.1µM* | 50.1µM* | ?
Cn1c(SCC(=O)NCCc2ccccc2)nnc1-c1ccco1 | -12.3% | 19.4% | -6.7 | 3.6% | 89.1µM* | ?
COc1cccc(C2/C(=C(/O)c3ccc4c(c3)CC(C)O4)C(=O)C(=O)N2CCCn2ccnc2)c1 (centres undefined) | 1.4% | -10.8% | 6.8 | -27.2%[57.1 µM] | -16.6% | -10.1%
Cc1ccc(OC(C)C(=O)NCC2(N3CCOCC3)CCCCC2)cc1C (centres undefined) | 38.7% | -5.5% | . | -5.0% | -0.3% | .
COc1ccccc1/C=C1\SC(=S)N(CCC(=O)NCCCn2ccnc2)C1=O | 32.4% | -10.9% | -2.3 | 50.1µM* | -1.0% | -11.3%
C#CCN(C[C@@H]1[C@@H](OC(=O)NCc2ccco2)[C@@H](OC(=O)NCc2ccco2)CN(C(=O)OC(C)C)N1C(=O)OC(C)C)S(=O)(=O)c1ccc(C)cc1 | . | . | -4.3 | . | . | ?
O=C(/C=C/c1ccc(Br)cc1)Nc1ccc(S(=O)(=O)Nc2ncccn2)cc1 | 32.8% | 2.3% | -5.7 | 89.1µM* | -14.0% | -10.4%
CC(C)C(=O)Nc1ccc(C(=O)N/N=C/c2cc(Br)cc(Br)c2O)cc1 | 9.0% | -19.9% | -16.7 | 7.94µM* | ? | 26.3%
CC(C(=O)Nc1ccc2c(c1)OCCO2)c1ccc([N+](=O)[O-])cc1 (centres undefined) | 9.7% | 0.6% | 2.5 | -3.7% | -30.9% | 29.9µM*
O=C(O)c1ccc2c(c1)C(=O)N(c1nccs1)C2=O | 7.2% | -14.6% | 8.1 | ? | -15.9% | -13.3%
CC(C)NS(=O)(=O)c1ccc(OCC(=O)Nc2ccc(F)cc2)cc1 | 2.0% | -12.4% | 2.6 | 10.1% | 3.8%[11.4 µM] | 23.8µM*
Oc1cccc(O)c1 | . | 4.9% | . | . | . | .
Clc1cc(Cl)c(OCC#CI)cc1Cl | . | 14.1µM* | . | . | . | .
COc1ccc2c(c1)CCC1C2=NN(/C(C)=C\C(C)=O)C1c1ccc(F)cc1 (centres undefined) | -19.7% | 2.6% | -13.3 | 13.0% | 14.1µM* | 11.9µM*
COCCn1c(SCC(=O)NCc2ccc(OC)c(OC)c2)nc2ccccc21 | 44.4% | -2.2% | 9.1 | 2.1% | -12.3% | -10.1%
O=C(O)c1ccc(N/N=C/C2=Cc3ccccc3OC2)cc1 | -10.0% | -4.9% | -2.7 | -37.0% | -29.4%[11.4 µM] | 23.8µM*
Cc1cc(C)n(-c2nc(NC(C)C)nc(NC(C)(C)C)n2)n1 | 25.7%[57 µM] | . | . | . | -23.1%[57.1 µM] | .
CC(=O)c1ccc2c(c1)c(C#N)c1ccccc1[n+]2[O-] | 14.1% | 1.8% | 0.3 | -5.2% | -4.4% | 2.38µM*
N/C(=N\OS(=O)(=O)c1ccc(Cl)cc1)c1ccccn1 | 55.7% | -6.6% | 0.0 | 25.1µM* | 25.1µM* | -11.0%
Cc1cnc(C(=O)N2CCCC(C(=O)c3ccc(Cl)cc3C)C2)cn1 (centres undefined) | 12.1% | 7.0% | 2.3 | -4.3% | -16.2%[11.4 µM] | 26.7µM*
Cc1nn(-c2ccccc2)c2c1C(c1cccs1)C(C#N)=C(N)O2 (centres undefined) | 50.1µM* | -10.9% | -17.1 | 39.8µM* | 56.2µM* | ?
COc1cccc(Oc2nc(C)nc3c2oc2ccccc23)c1 | 47.6% | 3.2% | . | 45.8% | -0.3% | .
SMILES | HP1b chromo inh | KAT2A inh | PI5P4K alpha inh | BAZ2B inh | JMJD2A Tudor inh | PLK1 PBD inh
N#CCCN1CCN(S(=O)(=O)c2cc(Cl)ccc2Cl)CC1 | 22.8% | -0.9% | 1.0 | 0.0% | -2.3% | -10.3%
Cc1ccc(C(=O)N/C(=C\c2cccs2)C(=O)NCCCn2ccnc2)cc1 | 23.0% | -2.1% | 2.6 | -34.7% | -16.6% | 1.7%
Cc1cc(=O)[nH]c(SCC(=O)c2ccccc2)c1C#N | 49.2% | 2.0% | -5.4 | -6.1% | -14.0% | -6.3%
CCCn1c(N)c(N(CCOC)C(=O)c2ccc(Cl)c([N+](=O)[O-])c2)c(=O)[nH]c1=O | 37.7% | -2.1% | -3.4 | -0.1% | -2.1% | -1.5%
O=S(=O)(c1ccc(NC(=S)NCCc2ccccc2)cc1)N1CCOCC1 | 42.1% | 0.7% | 1.3 | -7.8% | -6.2% | -12.9%
COc1cc(O)c(C(CCN2CCCC(C)C2)c2ccc(N(C)C)cc2)c(OC)c1 (centres undefined) | ? | 0.8% | 0.0 | 39.8µM* | 25.1µM* | -5.4%
CCn1nnnc1NC(=O)c1cc(OC)c(OC)c(OC)c1 | 7.9% | -3.6% | 3.1 | -17.8% | 79.4µM* | 26.7µM*
Cc1cc(C)cc(-n2ccn3cnnc3c2=O)c1 | -26.3% | -6.3% | . | -1.9% | -7.5% | .
CN(C)c1ccc(NS(=O)(=O)c2cc3c4c(c2)CC(=O)N4CCC3)cc1 | ? | -4.3% | -0.6 | 44.7µM* | ? | -15.3%
O=C(COc1cccc2ccccc12)Nc1cc(Cl)ccc1C(=O)O | 6.5% | -1.3% | ? | -2.8% | -21.8% | 21.2µM*
COc1cccc(OCCNCc2ccccc2)c1 | -3.4% | -6.9% | -20.5 | ? | 6.31µM* | 16.8µM*
NS(=O)(=O)c1ccc(NC2=CC(=O)C(=O)c3ccccc32)cc1 | -8.2% | -0.9% | -28.3 | ? | 22.4µM* | 26.7µM*
Cc1ccc(OCCNCc2ccccc2)c(C)c1 | ? | -10.1% | -3.9 | ? | 1µM* | -6.3%
COc1cc(NC(=O)c2nccnc2C(=O)O)cc(OC)c1 | 15.9% | -5.9% | 1.9 | ? | 39.8µM* | -3.3%
COc1ccc(C=CC(=O)c2ccc(OC)c(OC)c2O)cc1OC | ? | . | -1.3 | . | 50.1µM* | -8.8%
CN(C)c1ccc(NS(=O)(=O)c2ccc(Cl)cc2)cc1 | ? | -5.1% | -1.0 | 44.7µM* | 56.2µM* | 4.2%
CCN1C(=O)/C(=C/c2ccc(N3CCCC3)cc2)NC1=S | ? | -13.4% | -3.2 | 25.1µM* | ? | 56.2%
CC(C)CCn1c(O)c(N=NC(=O)Cn2ccc(C(F)(F)F)n2)c2ccccc21 | 4.5% | 2.7% | -15.6 | 3.0% | 50.1µM* | 23.8µM*
O=c1[nH][nH]c2c1C(c1cccc(C(F)(F)F)c1)OC(CCc1ccccc1)C2 (centres undefined) | . | . | 26.1 | . | . | -8.6%
CC1=CSC2=NS(=O)(=O)CCN12 | -5.7% | 2.8% | -3.3 | -4.6% | -11.0%[11.4 µM] | 23.8µM*
CN1CC(=O)N(CC(=O)Nc2ccc(N(C)C)cc2)c2ccccc2C1=O | 17.7% | . | -3.7 | 50.1µM* | -26.6% | -1.3%
Cn1nccc1NC(=O)c1nccnc1C(=O)O | 21.7% | -2.6% | -0.7 | ? | -2.9% | 1.2%
